# Laboratory results as given in the supplement of paper PMC11732987, “Enantioselective OTUD7B fragment discovery through chemoproteomics screening and high-throughput optimisation” (Communications Chemistry, 2025).
# Values without a mark were called inactive.
# Columns and labels:
# Assay in all cases: log2 ratio of Biotin-Ahx-Ub-VS probe labelling (fragment/DMSO); higher = less target engagement (more negative = stronger competition), active = hit call of the paper (q ≤ 0.05, log2 ratio ≤ -1)
# Conditions in all cases: compound concentration: 200 uM; treatment time: 3 h
# OTUD6B = molecular target: T1, OTUD6B (UniProt Q8N6M0)
# T1 sequence (whole entry): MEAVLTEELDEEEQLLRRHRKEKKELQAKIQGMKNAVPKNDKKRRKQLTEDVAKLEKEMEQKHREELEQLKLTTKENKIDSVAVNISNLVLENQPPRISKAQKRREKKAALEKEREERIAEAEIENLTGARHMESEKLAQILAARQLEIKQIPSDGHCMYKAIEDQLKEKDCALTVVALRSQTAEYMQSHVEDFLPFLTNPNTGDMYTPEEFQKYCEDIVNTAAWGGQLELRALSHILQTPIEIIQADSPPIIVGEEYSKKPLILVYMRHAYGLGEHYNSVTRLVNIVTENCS
# Method in brief: (§1)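 HEK293T lysate, 495 µg per sample in Tris/CHAPS/IGEPAL buffer with protease inhibitors, was treated in triplicate with fragment at 200 µM or vehicle for 3 h and then with Biotin-Ahx-Ub-VS at 0.5 µM final for 1 h. Labelled DUBs were NeutrAvidin-enriched, digested with LysC and trypsin, and run by diaPASEF LC-MS/MS. Spectronaut label-free quantities were global-median-normalised, and values are average log2 fragment/vehicle ratios by unpaired t-test on proteins with ≥2 unique peptides.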
# OTUD7B = molecular target: T2, OTUD7B (UniProt Q6GQQ9)
# T2 sequence (whole entry): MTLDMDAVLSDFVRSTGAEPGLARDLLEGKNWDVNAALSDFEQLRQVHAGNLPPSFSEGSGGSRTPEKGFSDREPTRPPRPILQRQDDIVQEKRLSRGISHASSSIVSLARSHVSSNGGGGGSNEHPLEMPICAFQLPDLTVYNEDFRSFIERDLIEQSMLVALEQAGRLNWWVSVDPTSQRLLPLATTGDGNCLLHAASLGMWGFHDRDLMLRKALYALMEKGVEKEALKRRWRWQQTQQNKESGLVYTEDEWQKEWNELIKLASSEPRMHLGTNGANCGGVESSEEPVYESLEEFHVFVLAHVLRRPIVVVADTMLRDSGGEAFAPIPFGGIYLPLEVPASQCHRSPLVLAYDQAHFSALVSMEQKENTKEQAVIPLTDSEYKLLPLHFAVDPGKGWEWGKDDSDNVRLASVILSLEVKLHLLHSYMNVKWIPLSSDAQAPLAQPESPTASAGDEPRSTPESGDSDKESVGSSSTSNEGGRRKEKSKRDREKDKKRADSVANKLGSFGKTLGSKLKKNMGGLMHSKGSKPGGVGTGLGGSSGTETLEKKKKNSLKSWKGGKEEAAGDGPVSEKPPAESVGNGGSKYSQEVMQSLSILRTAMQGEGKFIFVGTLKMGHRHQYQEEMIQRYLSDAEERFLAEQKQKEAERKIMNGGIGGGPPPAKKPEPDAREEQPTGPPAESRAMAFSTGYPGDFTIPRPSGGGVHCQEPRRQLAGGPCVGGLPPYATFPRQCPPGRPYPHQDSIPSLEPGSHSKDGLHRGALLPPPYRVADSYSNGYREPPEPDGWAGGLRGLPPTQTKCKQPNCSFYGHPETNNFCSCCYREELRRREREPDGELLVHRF
# Method in brief: as §1
# PRPF8 = PRPF8 (UniProt Q6P2Q9)
# Method in brief: as §1
# PSMD7 = molecular target: T3, PSMD7 (UniProt P51665)
# T3 sequence (whole entry): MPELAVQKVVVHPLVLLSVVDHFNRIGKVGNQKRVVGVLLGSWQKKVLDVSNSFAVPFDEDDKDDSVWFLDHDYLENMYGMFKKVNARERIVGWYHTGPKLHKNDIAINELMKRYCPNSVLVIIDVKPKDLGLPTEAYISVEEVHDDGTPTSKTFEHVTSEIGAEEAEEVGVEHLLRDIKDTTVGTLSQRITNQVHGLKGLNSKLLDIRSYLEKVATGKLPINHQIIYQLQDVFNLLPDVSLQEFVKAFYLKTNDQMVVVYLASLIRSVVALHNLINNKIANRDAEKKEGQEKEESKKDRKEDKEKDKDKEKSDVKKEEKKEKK
# Method in brief: as §1
# UCHL1 = UCHL1 (UniProt P09936)
# Chain of UCHL1 (P09936 whole entry, looked up): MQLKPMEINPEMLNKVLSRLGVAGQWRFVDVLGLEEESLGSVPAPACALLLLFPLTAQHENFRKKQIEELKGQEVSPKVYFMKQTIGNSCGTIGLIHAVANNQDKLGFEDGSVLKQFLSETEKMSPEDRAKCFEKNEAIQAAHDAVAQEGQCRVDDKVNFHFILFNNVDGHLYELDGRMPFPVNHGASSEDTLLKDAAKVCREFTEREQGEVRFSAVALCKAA
# Method in brief: as §1
# UCHL3 = molecular target: T4, UCHL3 (UniProt P15374)
# T4 sequence (whole entry): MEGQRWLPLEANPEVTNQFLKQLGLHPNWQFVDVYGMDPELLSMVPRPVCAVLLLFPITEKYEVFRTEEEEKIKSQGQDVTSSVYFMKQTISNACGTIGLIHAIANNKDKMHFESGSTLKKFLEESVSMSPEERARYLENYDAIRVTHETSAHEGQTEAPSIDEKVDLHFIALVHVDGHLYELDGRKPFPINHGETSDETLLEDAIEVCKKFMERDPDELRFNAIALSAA
# Method in brief: as §1
# UCHL5 = molecular target: T5, UCHL5 (UniProt Q9Y5K5)
# T5 sequence (whole entry): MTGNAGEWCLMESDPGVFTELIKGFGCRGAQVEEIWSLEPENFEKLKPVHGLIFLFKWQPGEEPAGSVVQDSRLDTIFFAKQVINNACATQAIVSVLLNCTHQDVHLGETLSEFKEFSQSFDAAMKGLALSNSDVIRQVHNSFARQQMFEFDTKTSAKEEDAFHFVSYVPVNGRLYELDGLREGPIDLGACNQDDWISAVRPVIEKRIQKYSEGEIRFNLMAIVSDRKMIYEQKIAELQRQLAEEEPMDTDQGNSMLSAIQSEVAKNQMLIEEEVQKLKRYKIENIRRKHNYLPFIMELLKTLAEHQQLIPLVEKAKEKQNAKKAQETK
# Method in brief: as §1
# USP10 = USP10 (UniProt Q14694)
# Chain of USP10 (Q14694 whole entry): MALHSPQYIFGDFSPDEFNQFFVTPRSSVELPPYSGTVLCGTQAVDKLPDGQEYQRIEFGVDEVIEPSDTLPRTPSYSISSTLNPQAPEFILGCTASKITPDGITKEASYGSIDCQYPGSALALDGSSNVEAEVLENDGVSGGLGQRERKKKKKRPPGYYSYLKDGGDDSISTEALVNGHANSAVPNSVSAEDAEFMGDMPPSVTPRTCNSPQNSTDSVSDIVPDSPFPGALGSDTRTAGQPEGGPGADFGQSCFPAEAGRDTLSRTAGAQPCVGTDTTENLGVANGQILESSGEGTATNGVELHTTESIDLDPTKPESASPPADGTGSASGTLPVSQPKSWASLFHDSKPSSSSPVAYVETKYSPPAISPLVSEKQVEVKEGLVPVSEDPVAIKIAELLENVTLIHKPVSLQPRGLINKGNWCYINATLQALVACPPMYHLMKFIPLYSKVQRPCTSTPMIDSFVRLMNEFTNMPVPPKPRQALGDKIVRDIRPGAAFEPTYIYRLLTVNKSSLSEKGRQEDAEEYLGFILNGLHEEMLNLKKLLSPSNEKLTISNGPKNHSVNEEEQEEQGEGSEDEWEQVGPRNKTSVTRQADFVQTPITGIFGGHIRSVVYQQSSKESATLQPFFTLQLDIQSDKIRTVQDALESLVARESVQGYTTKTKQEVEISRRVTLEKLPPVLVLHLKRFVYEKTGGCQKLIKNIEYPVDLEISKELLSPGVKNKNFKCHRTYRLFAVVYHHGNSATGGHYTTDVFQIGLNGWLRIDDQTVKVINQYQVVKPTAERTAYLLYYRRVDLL
# Method in brief: as §1
# USP15 = molecular target: T6, USP15 (UniProt Q9Y4E8)
# T6 sequence (whole entry): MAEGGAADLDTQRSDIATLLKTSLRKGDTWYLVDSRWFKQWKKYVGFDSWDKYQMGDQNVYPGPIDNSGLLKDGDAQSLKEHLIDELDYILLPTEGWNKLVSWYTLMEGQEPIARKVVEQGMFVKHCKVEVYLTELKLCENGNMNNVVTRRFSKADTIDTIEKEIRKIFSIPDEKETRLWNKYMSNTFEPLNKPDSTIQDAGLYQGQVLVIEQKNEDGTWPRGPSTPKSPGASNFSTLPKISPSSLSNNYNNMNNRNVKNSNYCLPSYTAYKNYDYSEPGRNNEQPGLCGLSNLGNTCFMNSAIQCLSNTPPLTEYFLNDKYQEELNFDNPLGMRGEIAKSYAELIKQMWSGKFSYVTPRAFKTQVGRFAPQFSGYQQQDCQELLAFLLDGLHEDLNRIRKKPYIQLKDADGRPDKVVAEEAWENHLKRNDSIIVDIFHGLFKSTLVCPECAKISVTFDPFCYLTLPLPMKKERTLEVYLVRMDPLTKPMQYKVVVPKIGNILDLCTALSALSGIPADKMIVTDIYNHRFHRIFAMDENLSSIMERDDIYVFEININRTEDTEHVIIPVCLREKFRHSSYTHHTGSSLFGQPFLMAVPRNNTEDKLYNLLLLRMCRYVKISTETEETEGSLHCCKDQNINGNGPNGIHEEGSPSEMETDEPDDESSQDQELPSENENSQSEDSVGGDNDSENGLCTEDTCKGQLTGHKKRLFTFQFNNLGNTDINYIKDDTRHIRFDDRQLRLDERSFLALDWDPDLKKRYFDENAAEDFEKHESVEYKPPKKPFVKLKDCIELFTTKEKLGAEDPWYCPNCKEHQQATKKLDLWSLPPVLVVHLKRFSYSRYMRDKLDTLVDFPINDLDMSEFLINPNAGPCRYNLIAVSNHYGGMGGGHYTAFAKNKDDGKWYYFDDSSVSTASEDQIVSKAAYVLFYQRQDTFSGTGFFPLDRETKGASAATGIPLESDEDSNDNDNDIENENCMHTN
# Method in brief: as §1
# USP16 = USP16 (UniProt Q9Y5T5)
# Chain of USP16 (Q9Y5T5 whole entry, looked up): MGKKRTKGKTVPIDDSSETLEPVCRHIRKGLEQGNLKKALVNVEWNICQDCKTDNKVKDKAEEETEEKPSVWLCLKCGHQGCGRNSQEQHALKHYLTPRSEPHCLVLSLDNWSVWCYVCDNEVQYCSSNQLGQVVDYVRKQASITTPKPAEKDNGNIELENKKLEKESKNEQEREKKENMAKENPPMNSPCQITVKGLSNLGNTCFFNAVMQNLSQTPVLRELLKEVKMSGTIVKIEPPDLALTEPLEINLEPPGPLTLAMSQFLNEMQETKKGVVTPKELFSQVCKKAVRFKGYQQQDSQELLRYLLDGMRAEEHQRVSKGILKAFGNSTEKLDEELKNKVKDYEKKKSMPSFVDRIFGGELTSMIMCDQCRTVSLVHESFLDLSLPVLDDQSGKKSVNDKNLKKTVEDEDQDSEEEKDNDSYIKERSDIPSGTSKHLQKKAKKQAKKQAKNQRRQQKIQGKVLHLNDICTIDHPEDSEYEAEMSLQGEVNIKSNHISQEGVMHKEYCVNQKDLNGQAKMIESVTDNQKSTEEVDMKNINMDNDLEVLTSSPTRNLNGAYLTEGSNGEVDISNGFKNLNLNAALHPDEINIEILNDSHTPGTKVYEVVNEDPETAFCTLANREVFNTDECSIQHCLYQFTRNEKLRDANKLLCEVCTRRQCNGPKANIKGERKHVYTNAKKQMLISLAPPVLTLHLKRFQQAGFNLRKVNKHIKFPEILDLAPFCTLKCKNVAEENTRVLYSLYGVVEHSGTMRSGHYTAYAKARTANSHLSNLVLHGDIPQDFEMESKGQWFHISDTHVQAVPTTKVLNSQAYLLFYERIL
# Method in brief: as §1
smiles,measurement,setting,value
Cl.O=C(CCl)N1CCn2cncc2C1,log2 ratio of Biotin-Ahx-Ub-VS probe labelling,OTUD6B,-0.541
same,log2 ratio of Biotin-Ahx-Ub-VS probe labelling,OTUD7B,-0.166
same,log2 ratio of Biotin-Ahx-Ub-VS probe labelling,PRPF8,0.208
same,log2 ratio of Biotin-Ahx-Ub-VS probe labelling,PSMD7,0.0226
same,log2 ratio of Biotin-Ahx-Ub-VS probe labelling,UCHL1,-1.37 (active)
same,log2 ratio of Biotin-Ahx-Ub-VS probe labelling,UCHL3,0.291
same,log2 ratio of Biotin-Ahx-Ub-VS probe labelling,UCHL5,0.0547
same,log2 ratio of Biotin-Ahx-Ub-VS probe labelling,USP10,-0.131
same,log2 ratio of Biotin-Ahx-Ub-VS probe labelling,USP15,-0.372
same,log2 ratio of Biotin-Ahx-Ub-VS probe labelling,USP16,-0.425
